# Measured values reported in PubChem BioAssay.
# Active and inactive are the calls of the source.
# Experiments:
# [1] = small molecules captured by biotinylated probe aFSTL3 – biochemical, small-molecule microarray, fluorescence 635/667, stem cell growth factor project, primary screen (AID 1064); conditions: higher = more signal;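 note: measures binding of the biotinylated anti-FSTL3 antibody to printed compounds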
# [2] = binders from COS7 lysate, DM2A8 probe, primary screen, torsin A project, cell lysate, small-molecule microarray, fluorescence 635/667 (AID 1065); conditions: higher = more signal, COS7 lysate expressing mutant human TOR1A
# [3] = small molecules captured by biotinylated probe aFGF2 – biochemical, small-molecule microarray, fluorescence 635/667, stem cell growth factor project, primary screen (AID 1067); conditions: higher = more signal;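 note: measures binding of biotinylated aFGF2 protein to printed compounds on slides; z-score merges feature fluorescence and signal-to-noise across triplicate slides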
# [4] = small molecules captured by biotinylated probe aFGF10 – biochemical, small-molecule microarray, fluorescence 635/667, stem cell growth factor project, primary screen (AID 1071); conditions: higher = more signal;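 note: score merges 667 nm spot intensity and signal to noise from triplicate slides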
# [5] = target: Neurogenic locus notch homolog protein 2 (Homo sapiens) (UniProt Q04721); assay: small molecules binding Notch2 protein – biochemical, small-molecule microarray, 635 nm fluorescence, stem cell growth factors, primary screen (AID 1073); conditions: higher = more signal
# Chain of Neurogenic locus notch homolog protein 2 (Homo sapiens) (Q04721 whole entry, looked up, canonical isoform): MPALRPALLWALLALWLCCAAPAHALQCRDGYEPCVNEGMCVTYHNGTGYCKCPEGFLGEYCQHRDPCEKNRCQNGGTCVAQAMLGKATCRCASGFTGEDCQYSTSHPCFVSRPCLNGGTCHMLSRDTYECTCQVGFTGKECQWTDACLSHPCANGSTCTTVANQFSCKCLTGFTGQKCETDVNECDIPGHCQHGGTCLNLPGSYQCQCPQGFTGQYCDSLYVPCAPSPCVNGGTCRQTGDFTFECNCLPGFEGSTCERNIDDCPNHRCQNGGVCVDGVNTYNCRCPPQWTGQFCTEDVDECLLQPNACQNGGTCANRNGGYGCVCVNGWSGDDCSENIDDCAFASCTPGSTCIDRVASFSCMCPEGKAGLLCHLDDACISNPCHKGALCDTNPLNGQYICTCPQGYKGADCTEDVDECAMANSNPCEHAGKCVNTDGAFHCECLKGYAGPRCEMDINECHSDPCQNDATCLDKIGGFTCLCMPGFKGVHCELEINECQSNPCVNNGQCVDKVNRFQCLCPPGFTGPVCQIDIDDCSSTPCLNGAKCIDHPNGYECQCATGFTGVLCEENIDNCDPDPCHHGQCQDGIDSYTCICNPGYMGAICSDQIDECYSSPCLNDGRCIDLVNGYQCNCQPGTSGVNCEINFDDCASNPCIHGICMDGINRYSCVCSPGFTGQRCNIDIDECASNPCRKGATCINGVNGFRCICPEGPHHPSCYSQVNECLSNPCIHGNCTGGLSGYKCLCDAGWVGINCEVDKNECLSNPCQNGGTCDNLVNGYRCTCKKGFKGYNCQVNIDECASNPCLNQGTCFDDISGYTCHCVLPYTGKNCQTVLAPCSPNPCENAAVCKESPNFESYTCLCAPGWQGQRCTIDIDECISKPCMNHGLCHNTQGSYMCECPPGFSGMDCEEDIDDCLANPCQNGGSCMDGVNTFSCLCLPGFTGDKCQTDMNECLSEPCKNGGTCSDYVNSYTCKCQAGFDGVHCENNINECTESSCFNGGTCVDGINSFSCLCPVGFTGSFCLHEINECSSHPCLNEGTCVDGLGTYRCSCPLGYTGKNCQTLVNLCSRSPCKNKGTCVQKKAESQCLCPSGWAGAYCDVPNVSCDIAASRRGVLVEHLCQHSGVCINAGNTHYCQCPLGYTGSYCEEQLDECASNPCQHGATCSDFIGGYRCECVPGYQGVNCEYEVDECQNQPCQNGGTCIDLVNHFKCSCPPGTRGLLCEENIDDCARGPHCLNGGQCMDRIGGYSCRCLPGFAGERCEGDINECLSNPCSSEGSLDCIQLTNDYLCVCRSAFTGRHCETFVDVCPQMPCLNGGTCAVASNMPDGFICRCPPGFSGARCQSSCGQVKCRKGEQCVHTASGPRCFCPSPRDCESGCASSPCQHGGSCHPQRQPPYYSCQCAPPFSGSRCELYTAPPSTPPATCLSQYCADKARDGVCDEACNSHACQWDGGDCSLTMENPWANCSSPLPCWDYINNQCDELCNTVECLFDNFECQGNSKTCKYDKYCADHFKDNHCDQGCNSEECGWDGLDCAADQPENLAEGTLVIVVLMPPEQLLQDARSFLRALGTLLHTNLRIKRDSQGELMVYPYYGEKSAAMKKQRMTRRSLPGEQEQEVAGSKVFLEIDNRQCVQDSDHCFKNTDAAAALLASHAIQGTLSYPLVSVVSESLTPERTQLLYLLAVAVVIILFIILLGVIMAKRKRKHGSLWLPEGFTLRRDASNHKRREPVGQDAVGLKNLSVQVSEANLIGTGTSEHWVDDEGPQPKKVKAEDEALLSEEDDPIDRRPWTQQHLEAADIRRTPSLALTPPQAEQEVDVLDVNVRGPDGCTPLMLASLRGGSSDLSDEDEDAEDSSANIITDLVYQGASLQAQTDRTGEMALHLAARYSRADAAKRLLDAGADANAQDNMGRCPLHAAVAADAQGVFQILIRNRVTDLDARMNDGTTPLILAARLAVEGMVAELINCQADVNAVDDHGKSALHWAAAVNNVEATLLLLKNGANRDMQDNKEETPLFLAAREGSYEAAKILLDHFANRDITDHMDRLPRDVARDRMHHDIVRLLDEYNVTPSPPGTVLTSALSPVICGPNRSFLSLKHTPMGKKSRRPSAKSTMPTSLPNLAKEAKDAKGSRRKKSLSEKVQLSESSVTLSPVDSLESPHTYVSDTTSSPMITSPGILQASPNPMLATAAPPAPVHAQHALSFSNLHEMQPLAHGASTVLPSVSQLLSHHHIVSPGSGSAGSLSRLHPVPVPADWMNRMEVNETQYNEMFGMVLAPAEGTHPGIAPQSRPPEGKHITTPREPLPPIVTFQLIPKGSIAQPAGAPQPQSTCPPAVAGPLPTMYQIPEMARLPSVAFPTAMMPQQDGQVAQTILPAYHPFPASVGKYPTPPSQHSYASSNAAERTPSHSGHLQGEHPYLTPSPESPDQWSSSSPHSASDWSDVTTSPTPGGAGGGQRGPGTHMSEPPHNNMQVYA
# [6] = target: Pro-neuregulin-1, membrane-bound isoform (Homo sapiens) (UniProt Q02297); assay: small molecules binding neuregulin-1 protein – biochemical, small-molecule microarray, fluorescence 635/667, psychiatric disease protein project, primary screen (AID 1075); conditions: NRG1 binding, 635 nm fluorescence, higher = more signal;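 note: score combines 667 nm spot fluorescence with signal to noise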
# Chain of Pro-neuregulin-1, membrane-bound isoform (Homo sapiens) (Q02297 whole entry, looked up, the tested form may be a part, canonical isoform): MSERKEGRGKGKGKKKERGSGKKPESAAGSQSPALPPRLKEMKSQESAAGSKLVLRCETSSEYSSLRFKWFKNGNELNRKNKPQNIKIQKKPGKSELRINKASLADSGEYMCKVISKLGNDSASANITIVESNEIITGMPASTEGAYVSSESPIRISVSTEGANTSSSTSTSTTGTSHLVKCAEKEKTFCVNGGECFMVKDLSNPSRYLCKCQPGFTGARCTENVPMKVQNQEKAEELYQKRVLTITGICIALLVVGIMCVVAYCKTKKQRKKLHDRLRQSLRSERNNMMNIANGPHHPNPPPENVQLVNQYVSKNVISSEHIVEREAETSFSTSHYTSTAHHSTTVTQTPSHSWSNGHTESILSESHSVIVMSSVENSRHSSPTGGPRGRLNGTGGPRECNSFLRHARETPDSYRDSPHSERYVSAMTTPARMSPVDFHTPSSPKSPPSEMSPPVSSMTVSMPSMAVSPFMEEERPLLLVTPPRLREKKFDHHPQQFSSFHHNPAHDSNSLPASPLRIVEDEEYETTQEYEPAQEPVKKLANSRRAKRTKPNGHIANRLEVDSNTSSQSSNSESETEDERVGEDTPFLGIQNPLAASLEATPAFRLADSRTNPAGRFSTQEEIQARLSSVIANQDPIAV
# [7] = tested on: Neuregulin-1 EGF-like domain; assay: small molecules binding NRG1 EGF domain – biochemical, small-molecule microarray, 635 nm fluorescence, primary screen (AID 1081); conditions: higher = more signal;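 note: binding of the protein to compounds printed on small-molecule microarray slides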
# [8] = FRG1 expression reporter modulators in myotubes – cell-based, C2C12 myotubes, firefly/Renilla luciferase, luminescence, FRG1 inhibition for FSHD, primary screen (AID 1084); conditions: FRG1 promoter luciferase, higher = more signal, called active from +8 up or from −8 down
# [9] = small molecules captured by biotinylated probe aFST – biochemical, small-molecule microarray, fluorescence 635/667, stem cell growth factor project, primary screen (AID 1086); conditions: higher = more signal;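 note: score merges 667 nm fluorescence with signal-to-noise of each printed compound spot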
# [10] = binders of probe aHhip on microarray, primary screen, stem cell growth factor project, biochemical, small-molecule microarray, fluorescence 635/667 (AID 1087); conditions: higher = more signal;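 note: score merges spot fluorescence at 667nm with spot signal to noise ratio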
SMILES,composite z-score [1],composite z-score [2],composite z-score [3],composite z-score [4],composite z-score [5],composite z-score [6],composite z-score [7],z-score [8],composite z-score [9],composite z-score [10]
CC(C)NC(=O)[C@@H]1c2ccccc2C(=O)N(C2CCCCC2)[C@H]1c1ccc(CO)cc1,0.0605,0.562,0.0703,0.74,0.851,1.15,1,0.492 (inactive),0.333,-0.216
CCCNC(=O)[C@@]1(c2ccc([N+](=O)[O-])cc2)CC(=O)N(CC23CC4CC(CC(C4)C2)C3)[C@@H]1c1ccc(CO)cc1I,0.188,0.388,-0.0644,0.0889,0.906,0.133,1.01,-2.05 (inactive),0.171,0.31
COCCOC(=O)N1C(=O)[C@@]2(c3cc(C#CCC(C(=O)OC)C(=O)OC)ccc31)[C@H](c1ccc(OCCO)cc1)N1[C@H](c3ccccc3)[C@H](c3ccccc3)OC(=O)[C@H]1[C@@H]2C(=O)NC[C@H](O)c1ccccc1,-1.25,0.501,-0.0272,1.15,1.45,0.824,1.28,-0.89 (inactive),-0.158,-0.521
COCCOC(=O)N1C(=O)[C@@]2(c3ccccc31)[C@H](c1ccc(O)cc1)N1[C@H](c3ccccc3)[C@H](c3ccccc3)OC(=O)[C@H]1[C@@H]2C(N)=O,0.113,0.192,-0.106,-0.304,-0.818,0.178,0.651,-1.16 (inactive),-0.722,-0.226
Cc1ccc(F)cc1S(=O)(=O)N[C@@H]1CCN(Cc2ccc(C(F)(F)F)cc2)C1,-0.234,0.588,-0.198,-1.06,-1.26,0.0824,-0.19,-3.87 (inactive),-0.47,-0.283
O=C(NCC(F)(F)F)[C@@H]1c2ccccc2C(=O)N(Cc2ccccc2)[C@H]1c1ccc(CO)cc1,1.16,0.299,-0.0637,-0.358,-0.514,0.0291,0.432,-1.3 (inactive),-0.419,-0.0078
CCOC(=O)N1C(c2ccc(OCCCO)cc2)=NC(C(=O)OC)N1C(=O)OCC (stereo not given),-0.243,0.0754,0.0794,0.683,1.17,1.39,1.14,1.37 (inactive),0.424,-0.347
COC(=O)[C@@]1(Cc2ccc(OC)cc2)[C@H]2c3cc(C(=O)N4CCCC4)n(CCc4ccccn4)c3C[C@H]2CN1C(=O)c1ccccc1,0.587,-0.0862,0.233,0.291,1.42,1.81,1.13,3.33 (inactive),0.462,0.251
C=CCN1C(=O)[C@@]2(O[C@@H](CCO)[C@H]([Si](C)(C)c3ccc(OC)cc3)[C@H]2C)c2cc(NC(C)=O)ccc21,-0.412,0.299,-0.0887,1.19,1.07,0.864,1.2,-0.174 (inactive),0.55,0.294
CC(=O)n1cc(C(O)C2C=CC3C(=O)N(c4ccccc4)C(=O)C3N2Nc2ccc(C#N)cc2)c2ccccc21 (stereo not given),-0.0594,-0.234,0.106,0.794,1.5,1.8,1.29,0.471 (inactive),0.296,0.0373
CCOC(=O)C1=C[C@@H](C(C)(C)C)N(S(=O)(=O)c2ccc(C)cc2)[C@H]1c1ccc(Cl)c(Cl)c1,-0.301,0.134,0.12,0.614,1.56,1.53,0.911,-0.446 (inactive),0.514,-0.236
CCOC(=O)C1=CC[C@@H](c2ccccc2)N(S(=O)(=O)c2ccc(C)cc2)[C@H]1c1ccc(C#N)cc1,-0.0221,0.381,0.054,0.359,1.43,1,1.01,-1.59 (inactive),0.832,-0.161
CC(C)N1C(=O)c2ccccc2[C@](C)(C(=O)NCCCN(C)C)[C@@H]1c1ccc(CO)cc1,0.261,1.04,-0.154,-0.231,-0.595,0.724,1.07,1.47 (inactive),-0.128,-0.0672
COc1ccc([Si](C)(C)[C@H]2[C@H](CC(=O)N3CCC[C@H]3CO)O[C@@]3(C(=O)N(Cc4cccc(N5CCC5=O)c4)c4ccccc43)[C@@H]2C)cc1,-0.226,0.149,0.0496,1,1.01,0.865,1.32,-4.15 (inactive),0.774,-0.253
CCOC(=O)C=Cc1cccc(OC)c1O,-0.0086,0.689,-0.0894,-0.572,-1.37,-0.196,0.189,6.99 (inactive),-0.722,-0.439
CC(c1ccccc1)C(O)C1C=CC2C(=O)N(Cc3ccccc3)C(=O)C2N1n1cnnc1 (stereo not given),-0.0479,0.327,-0.0165,0.351,1.07,0.446,1.01,-0.0355 (inactive),0.541,0.0373
CO[C@H]1O[C@H](CO)[C@@H](OC(=O)Nc2ccc3c(c2)OCO3)[C@H](OC(=O)Nc2ccc3c(c2)OCO3)[C@H]1OC(=O)Nc1ccc2c(c1)OCO2,0.0472,-0.235,0.0575,0.844,1.39,1.83,1.25,6.05 (inactive),0.634,-0.0296

SMILES,composite z-score [1],composite z-score [2],composite z-score [3],composite z-score [4],composite z-score [5],composite z-score [6],composite z-score [7],z-score [8],composite z-score [9],composite z-score [10]
O=C1C[C@@](C(=O)O)(c2ccc([N+](=O)[O-])cc2)[C@@H](c2ccc(CO)cc2I)N1C1CCCCC1,0.0508,0.0298,-0.0256,0.798,1.11,1.39,0.94,-1.26 (inactive),0.797,0.12
COc1ccc(C#Cc2ccc3c(c2)[C@]2(C(=O)N3)[C@H](C(=O)N3CCc4cc(OC)c(OC)cc4C3)[C@H]3C(=O)O[C@H](c4ccccc4)[C@H](c4ccccc4)N3[C@@H]2c2ccc(OCCO)cc2)cc1,-0.304,0.487,0.0019,0.817,1.32,0.213,1.2,0.239 (inactive),0.35,0.314
Cc1ccccc1/C=C/C=O,-0.162,-0.623,-0.135,-0.0909,-1.09,-0.628,-0.631,0.258 (inactive),-0.127,0.0957
O=C1O[C@@H](c2ccccc2)[C@@H](c2ccccc2)N2[C@@H](c3ccccc3OCCO)[C@]3(C(=O)Nc4ccc(C#CC5(O)CCCCCC5)cc43)[C@@H](C(=O)NC[C@H](O)c3ccccc3)[C@H]12,1.99,0.142,0.0924,1.03,0.81,1.75,1.24,-1.2 (inactive),1.74,0.0145
COC(=O)C(CC#Cc1ccc2c(c1)[C@]1(C(=O)N2)[C@H](C(=O)N2CCCCCCC2)[C@H]2C(=O)O[C@H](c3ccccc3)[C@H](c3ccccc3)N2[C@@H]1c1ccccc1OCCO)C(=O)OC,3.68,2.84,1.03,1.26,1.75,2.65,1.38,0.695 (inactive),3.61,3.1
CN(C)CCCC[C@@H]1NC(=O)[C@@H]2C[C@H](C(=O)NCCCCCN)[C@H](c3ccc(O)cc3)N2C1=O,0.591,0.137,-0.043,-0.285,0.235,2.23,0.293,-0.926 (inactive),0.0993,-0.0324
C=CC[C@@]1(C(=O)NCc2ccccc2)N=C(c2ccc(OCCCO)cc2)O[C@@H]1c1ccccc1CN=[N+]=[N-],0.351,-0.651,0.153,0.799,1.54,1.57,1.2,-2.56 (inactive),1.44,-0.0237
O=C1OCCC=C[C@H]2OC34C=CCN(CCN5CCOCC5)C(=O)[C@H]3N(CCO)C(=O)[C@@H]4C12 (stereo not given in full),-0.217,1.12,-0.179,0.127,-0.621,-0.714,0.916,-0.0663 (inactive),-0.569,-0.489
Oc1ccc2cc[n+](Cc3cccc(OC(F)(F)F)c3)cc2c1,-0.446,1.77,-0.0841,-0.0974,0.0892,-0.322,0.921,0.498 (inactive),0.191,0.0749
COCCOC(=O)N1C(=O)[C@@]2(c3cc(C#Cc4ccc(OC)cc4)ccc31)[C@H](c1ccc(O)cc1)N1[C@H](c3ccccc3)[C@H](c3ccccc3)OC(=O)[C@H]1[C@@H]2C(=O)N1CCN(c2ncccn2)CC1,-0.867,0.47,-0.0225,0.381,0.846,0.467,1.13,-0.431 (inactive),0.619,-0.132
CN1C(=O)C2C=CC(C(O)C3=C[C@H]4C[C@@H](C3)C4(C)C)N(Nc3ccc([N+](=O)[O-])cc3[N+](=O)[O-])C2C1=O (stereo not given in full),0.574,0.156,0.15,0.733,1.66,1.51,1.33,0.0285 (inactive),0.642,0.0826
Cc1c(NC(=O)/C(C#N)=C/C=C/c2ccccc2)c(=O)n(-c2ccccc2)n1C,-0.438,-0.0022,-0.0035,0.286,0.654,0.757,0.825,4.07 (inactive),0.003,0.237
CCCC[C@H]1OB(O)C[C@H]2C1=C(COc1ccccc1)C[C@H]1C(=O)N(Cc3ccccc3)C(=O)[C@H]12,-0.331,-0.413,-0.0434,0.418,0.0238,0.117,1.07,0.132 (inactive),-0.0344,0.0623
O=C1O[C@@H](c2ccccc2)[C@@H](c2ccccc2)N2[C@@H](c3ccc(O)cc3)[C@]3(C(=O)Nc4ccccc43)[C@@H](C(=O)NC[C@H](O)c3ccccc3)[C@H]12,-0.263,0.606,-0.141,0.0271,0.135,1.69,0.552,-1.23 (inactive),-0.174,-0.12
COc1ccc([Si](C)(C)[C@H]2[C@H](CC(=O)N3CCC[C@H]3CO)O[C@@]3(C(=O)N(c4ccccc4)c4ccccc43)[C@@H]2C)cc1,-0.371,0.509,-0.17,0.134,-0.568,0.0644,1.05,-1.74 (inactive),0.0963,-0.261
C=C(C(=O)CC[C@H](OC(=O)c1cccnc1)c1ccccc1OCCO)C(C)C,0.0323,1.78,-0.133,0.636,0.0984,-0.124,0.962,0.276 (inactive),0.106,-0.204
